Entries with a potency or affinity are not part of this list. Active and inactive are the calls of the source. No rule for the calls is given here.

We go through three molecules from PubChem BioAssay AID743343 (Broad Institute, 2014).

This experiment deals with Drosophila melanogaster bursicon receptor LGR2 (rickets). The experiment in a line: LGR2 antagonists, dose response, cell-based, HEK293, CRE-luciferase reporter, cherry pick, set 2 (AID 743343). Conditions: bursicon-induced cAMP antagonist; series mostly up to 35 µM.
Regarding `Cc1ccc2c(c1)C1CN(C)CCC1N2C(=O)c1cn(-c2ccccc2)nc1-c1ccccc1` (stereo not drawn), the molecule was classed as inactive. Turning to `O=C(O)c1nn(Cc2ccc(Cl)cc2Cl)c2ccccc12`, the molecule was called inactive.

Turning to `O=c1c2ccccc2nc(/C=C/c2ccc([N+](=O)[O-])o2)n1-c1ccc(O)cc1`, the call was inactive.
